Test results reported in PMC11006913.

Assays:
Experiment in all cases: PBM; 200 nM protein, PBS
Settings in all cases: dsDNA, one strand shown
ALX3 [1] = molecular target: ALX3 (Homo sapiens, UniProt O95076 139-225, N203Q)
HOXD13 [2] = molecular target: HOXD13 (Homo sapiens, UniProt P35453 263-343, T313R)
HOXD13 [3] = molecular target: HOXD13 (Homo sapiens, UniProt P35453 263-343)
ALX3 [4] = molecular target: ALX3 (Homo sapiens, UniProt O95076 139-225)
ALX3 [5] = molecular target: ALX3 (Homo sapiens, UniProt O95076 139-225, L168Q)
HOXD13 [6] = molecular target: HOXD13 (Homo sapiens, UniProt P35453 263-343, T313A)
ALX3 [7] = molecular target: ALX3 (Homo sapiens, UniProt O95076 139-225, L168V)
ALX3 [8] = molecular target: ALX3 (Homo sapiens, UniProt O95076 139-225, N203S)
ALX1 [9] = molecular target: ALX1 (Homo sapiens, UniProt Q15699 118-204, L144V)
ALX1 [10] = molecular target: ALX1 (Homo sapiens, UniProt Q15699 118-204, L144R)
ALX1 [11] = molecular target: ALX1 (Homo sapiens, UniProt Q15699 118-204)
Chain of ALX1 (Homo sapiens, UniProt Q15699 118-204) (Q15699 118-204): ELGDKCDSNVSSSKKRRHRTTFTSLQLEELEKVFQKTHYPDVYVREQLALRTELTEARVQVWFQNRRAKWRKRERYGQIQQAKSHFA

Chain of ALX3 (Homo sapiens, UniProt O95076 139-225, L168Q) (O95076 139-225 L168Q): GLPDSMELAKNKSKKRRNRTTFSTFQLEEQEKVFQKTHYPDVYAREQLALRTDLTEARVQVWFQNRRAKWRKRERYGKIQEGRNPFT
Chain of ALX1 (Homo sapiens, UniProt Q15699 118-204, L144R) (Q15699 118-204 L144R): as the sequence (Q15699 118-204) above, with L27R counted along it
Chain of ALX3 (Homo sapiens, UniProt O95076 139-225, N203Q) (O95076 139-225 N203Q): as the sequence (O95076 139-225 L168Q) above, with Q30L, N65Q counted along it
Chain of ALX1 (Homo sapiens, UniProt Q15699 118-204, L144V) (Q15699 118-204 L144V): as the sequence (Q15699 118-204) above, with L27V counted along it
Chain of ALX3 (Homo sapiens, UniProt O95076 139-225) (O95076 139-225): as the sequence (O95076 139-225 L168Q) above, with Q30L counted along it
Chain of ALX3 (Homo sapiens, UniProt O95076 139-225, N203S) (O95076 139-225 N203S): as the sequence (O95076 139-225 L168Q) above, with Q30L, N65S counted along it
Chain of ALX3 (Homo sapiens, UniProt O95076 139-225, L168V) (O95076 139-225 L168V): as the sequence (O95076 139-225 L168Q) above, with Q30V counted along it
Chain of HOXD13 (Homo sapiens, UniProt P35453 263-343, T313A) (P35453 263-343 T313A): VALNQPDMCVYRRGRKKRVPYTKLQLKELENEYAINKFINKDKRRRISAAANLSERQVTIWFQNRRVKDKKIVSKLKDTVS
Chain of HOXD13 (Homo sapiens, UniProt P35453 263-343) (P35453 263-343): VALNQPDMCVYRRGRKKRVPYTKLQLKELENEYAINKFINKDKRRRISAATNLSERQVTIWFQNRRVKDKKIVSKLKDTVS
Chain of HOXD13 (Homo sapiens, UniProt P35453 263-343, T313R) (P35453 263-343 T313R): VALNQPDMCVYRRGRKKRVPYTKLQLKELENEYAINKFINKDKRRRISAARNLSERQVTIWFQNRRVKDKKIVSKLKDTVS

What does the source list for ATTAAAAT?
binding signal (ALX3 [1]): 8.53 upbm affinity estimate (log intensity, higher = more binding, comparable within an allelic series); binding signal (HOXD13 [2]): 10.6 upbm affinity estimate (log intensity, higher = more binding, comparable within an allelic series); binding signal (HOXD13 [3]): 11.4 upbm affinity estimate (log intensity, higher = more binding, comparable within an allelic series); binding signal (ALX3 [4]): 11.2 upbm affinity estimate (log intensity, higher = more binding, comparable within an allelic series); binding signal (ALX3 [5]): 9.54 upbm affinity estimate (log intensity, higher = more binding, comparable within an allelic series); binding signal (HOXD13 [6]): 11.4 upbm affinity estimate (log intensity, higher = more binding, comparable within an allelic series); binding signal (ALX3 [7]): 9.23 upbm affinity estimate (log intensity, higher = more binding, comparable within an allelic series); binding signal (ALX3 [8]): 8.6 upbm affinity estimate (log intensity, higher = more binding, comparable within an allelic series)

For CATAATAA, which binding signal (ALX3 [1]) is on record?
The binding signal was 8.54 upbm affinity estimate (log intensity, higher = more binding, comparable within an allelic series).

How did the binding signal (ALX1 [9]) turn out when AGCGCAGC was run?
Its binding signal is 6.5 upbm affinity estimate (log intensity, higher = more binding, comparable within an allelic series).

What about the binding signal (ALX1 [10]) of the same sequence?
The binding signal was 6.49 upbm affinity estimate (log intensity, higher = more binding, comparable within an allelic series).

What about the binding signal (ALX1 [11]) of the same sequence?
Its binding signal is 6.42 upbm affinity estimate (log intensity, higher = more binding, comparable within an allelic series).

AATGAATG was tested. Which binding signal (ALX1 [9]) did it give?
Its binding signal is 9.18 upbm affinity estimate (log intensity, higher = more binding, comparable within an allelic series).

What about the binding signal (ALX1 [10]) of the same sequence?
Its binding signal is 9 upbm affinity estimate (log intensity, higher = more binding, comparable within an allelic series).

And the binding signal (ALX1 [11])?
The binding signal was 9.33 upbm affinity estimate (log intensity, higher = more binding, comparable within an allelic series).

Which results are given for AATTGGTC?
binding signal (ALX1 [9]): 9.84 upbm affinity estimate (log intensity, higher = more binding, comparable within an allelic series); binding signal (ALX1 [10]): 9.58 upbm affinity estimate (log intensity, higher = more binding, comparable within an allelic series); binding signal (ALX1 [11]): 10.2 upbm affinity estimate (log intensity, higher = more binding, comparable within an allelic series)

Which binding signal (ALX3 [1]) does the source give for ACTTATTA here?
Its binding signal is 8.57 upbm affinity estimate (log intensity, higher = more binding, comparable within an allelic series).

Which results are given for AACTAAGT?
binding signal (ALX1 [9]): 8.49 upbm affinity estimate (log intensity, higher = more binding, comparable within an allelic series); binding signal (ALX1 [11]): 8.92 upbm affinity estimate (log intensity, higher = more binding, comparable within an allelic series)

How did the binding signal (ALX1 [9]) turn out when CCGACTGC was run?
The binding signal was 6.5 upbm affinity estimate (log intensity, higher = more binding, comparable within an allelic series).

And the binding signal (ALX1 [10])?
Its binding signal is 6.49 upbm affinity estimate (log intensity, higher = more binding, comparable within an allelic series).

And the binding signal (ALX1 [11])?
The binding signal was 6.52 upbm affinity estimate (log intensity, higher = more binding, comparable within an allelic series).

With CGCCGAGA as the sequence, how does the binding signal (ALX1 [9]) read?
The binding signal was 6.15 upbm affinity estimate (log intensity, higher = more binding, comparable within an allelic series).

What about the binding signal (ALX1 [10]) of the same sequence?
Its binding signal is 6.32 upbm affinity estimate (log intensity, higher = more binding, comparable within an allelic series).

What about the binding signal (ALX1 [11]) of the same sequence?
Its binding signal is 6.31 upbm affinity estimate (log intensity, higher = more binding, comparable within an allelic series).

With AGCAATAT as the sequence, how does the binding signal (ALX1 [9]) read?
Its binding signal is 8.17 upbm affinity estimate (log intensity, higher = more binding, comparable within an allelic series).

What about the binding signal (ALX1 [10]) of the same sequence?
The binding signal was 8.11 upbm affinity estimate (log intensity, higher = more binding, comparable within an allelic series).

And the binding signal (ALX1 [11])?
Its binding signal is 8.09 upbm affinity estimate (log intensity, higher = more binding, comparable within an allelic series).

For ATAATAAG, which binding signal (ALX3 [1]) is on record?
The binding signal was 8.64 upbm affinity estimate (log intensity, higher = more binding, comparable within an allelic series).

Which results are given for CGGGTGAG?
binding signal (ALX1 [9]): 6.48 upbm affinity estimate (log intensity, higher = more binding, comparable within an allelic series); binding signal (ALX1 [10]): 6.58 upbm affinity estimate (log intensity, higher = more binding, comparable within an allelic series); binding signal (ALX1 [11]): 6.62 upbm affinity estimate (log intensity, higher = more binding, comparable within an allelic series)

Which binding signal (ALX3 [1]) does the source give for TAATAATA here?
The binding signal was 8.57 upbm affinity estimate (log intensity, higher = more binding, comparable within an allelic series).

How did the binding signal (ALX1 [9]) turn out when CAGACTGG was run?
Its binding signal is 6.33 upbm affinity estimate (log intensity, higher = more binding, comparable within an allelic series).

What about the binding signal (ALX1 [10]) of the same sequence?
Its binding signal is 6.4 upbm affinity estimate (log intensity, higher = more binding, comparable within an allelic series).

What about the binding signal (ALX1 [11]) of the same sequence?
The binding signal was 6.39 upbm affinity estimate (log intensity, higher = more binding, comparable within an allelic series).

What does the source list for CCTTGCCG?
binding signal (ALX1 [9]): 6.69 upbm affinity estimate (log intensity, higher = more binding, comparable within an allelic series); binding signal (ALX1 [10]): 6.58 upbm affinity estimate (log intensity, higher = more binding, comparable within an allelic series); binding signal (ALX1 [11]): 6.55 upbm affinity estimate (log intensity, higher = more binding, comparable within an allelic series)

What does the source list for CAGTCGCA?
binding signal (ALX3 [1]): 7.8 upbm affinity estimate (log intensity, higher = more binding, comparable within an allelic series); binding signal (ALX3 [4]): 7.85 upbm affinity estimate (log intensity, higher = more binding, comparable within an allelic series); binding signal (ALX3 [5]): 7.89 upbm affinity estimate (log intensity, higher = more binding, comparable within an allelic series); binding signal (ALX3 [7]): 7.88 upbm affinity estimate (log intensity, higher = more binding, comparable within an allelic series); binding signal (ALX3 [8]): 7.8 upbm affinity estimate (log intensity, higher = more binding, comparable within an allelic series)

What does the source list for ACCAGCGG?
binding signal (ALX3 [1]): 7.79 upbm affinity estimate (log intensity, higher = more binding, comparable within an allelic series); binding signal (ALX3 [4]): 7.56 upbm affinity estimate (log intensity, higher = more binding, comparable within an allelic series); binding signal (ALX3 [5]): 7.79 upbm affinity estimate (log intensity, higher = more binding, comparable within an allelic series); binding signal (ALX3 [7]): 7.78 upbm affinity estimate (log intensity, higher = more binding, comparable within an allelic series); binding signal (ALX3 [8]): 7.78 upbm affinity estimate (log intensity, higher = more binding, comparable within an allelic series)

Which results are given for CAGTTACG?
binding signal (ALX3 [1]): 8 upbm affinity estimate (log intensity, higher = more binding, comparable within an allelic series); binding signal (ALX3 [4]): 8.89 upbm affinity estimate (log intensity, higher = more binding, comparable within an allelic series); binding signal (ALX3 [5]): 8.09 upbm affinity estimate (log intensity, higher = more binding, comparable within an allelic series); binding signal (ALX3 [7]): 8.1 upbm affinity estimate (log intensity, higher = more binding, comparable within an allelic series); binding signal (ALX3 [8]): 8.08 upbm affinity estimate (log intensity, higher = more binding, comparable within an allelic series)
